Values without a mark were called inactive. The source made the active and inactive calls.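 Rule for the calls: active = activity change under -35% in any replicate well, with more than 20 beads read in that well; inactive = the rest.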
These compounds were tested against Caspase recruitment domain-containing protein 9 (Homo sapiens) + E3 ubiquitin-protein ligase TRIM62 (Homo sapiens) (UniProt Q9H257+Q9BVG3) (assay: CARD9/TRIM62 protein interaction inhibitors – cell lysate, HEK293FT lysates, Luminex bead ELISA, primary screen (AID 1259341;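 note: PE anti-Flag signal of Flag-CARD9 captured by myc-TRIM62 beads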)). Conditions: PE fluorescence, hits give low values, concentration not given here.
Caspase recruitment domain-containing protein 9 (Homo sapiens) + E3 ubiquitin-protein ligase TRIM62 (Homo sapiens), sequence (Q9BVG3 whole entry, looked up, the tested form may be a part): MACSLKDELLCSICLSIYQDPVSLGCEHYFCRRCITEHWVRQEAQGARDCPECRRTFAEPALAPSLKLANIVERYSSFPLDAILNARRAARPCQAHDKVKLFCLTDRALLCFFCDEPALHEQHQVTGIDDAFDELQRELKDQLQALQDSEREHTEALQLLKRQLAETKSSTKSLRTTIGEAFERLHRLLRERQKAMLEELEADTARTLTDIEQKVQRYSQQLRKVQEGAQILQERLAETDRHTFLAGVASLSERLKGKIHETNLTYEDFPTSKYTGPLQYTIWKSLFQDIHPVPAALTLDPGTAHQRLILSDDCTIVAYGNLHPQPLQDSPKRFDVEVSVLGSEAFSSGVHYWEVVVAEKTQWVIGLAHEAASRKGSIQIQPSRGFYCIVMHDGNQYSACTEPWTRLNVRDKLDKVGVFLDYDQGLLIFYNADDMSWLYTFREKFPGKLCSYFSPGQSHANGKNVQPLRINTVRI
Caspase recruitment domain-containing protein 9 (Homo sapiens) + E3 ubiquitin-protein ligase TRIM62 (Homo sapiens), sequence (Q9H257 whole entry, looked up, the tested form may be a part): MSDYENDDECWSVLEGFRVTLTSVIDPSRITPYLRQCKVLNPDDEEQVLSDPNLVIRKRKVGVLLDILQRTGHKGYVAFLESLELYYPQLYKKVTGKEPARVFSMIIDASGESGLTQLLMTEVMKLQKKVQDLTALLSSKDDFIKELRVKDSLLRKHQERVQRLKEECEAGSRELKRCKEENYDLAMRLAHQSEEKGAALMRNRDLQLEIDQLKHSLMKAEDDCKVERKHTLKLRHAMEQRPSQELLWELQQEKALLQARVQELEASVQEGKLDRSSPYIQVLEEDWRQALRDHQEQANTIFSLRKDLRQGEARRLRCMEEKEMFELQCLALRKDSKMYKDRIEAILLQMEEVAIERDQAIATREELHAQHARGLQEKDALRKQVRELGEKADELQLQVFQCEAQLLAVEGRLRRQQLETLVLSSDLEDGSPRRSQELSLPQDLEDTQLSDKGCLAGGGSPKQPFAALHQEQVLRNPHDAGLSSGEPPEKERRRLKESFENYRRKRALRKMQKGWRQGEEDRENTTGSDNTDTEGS

Row | Structure (SMILES) | activity change, negative = inhibition
1 | CC(C)=CCC(C#N)(CC=C(C)C)C(=O)O | 8.02%
2 | c1coc(-c2cn3ccc4ccccc4c3n2)c1 | -1.55%
3 | O=C(O)CCc1ccc(-c2cccs2)n1NC(=O)c1ccco1 | 1.63%
4 | c1ccc(-c2nc(-c3ccco3)n3ccccc23)cc1 | -5.09%
5 | C=CC(=O)N1CCCC2(CCN(CCN3CCCC3)C2=O)C1 (stereo unspecified) | -70.2% (active)
6 | N#Cc1c(NC(=O)CSc2nc3ccccc3o2)sc2c1CCC2 | 2.26%
7 | O=C(Nc1nc(-c2nc3ccccc3s2)cs1)c1ccco1 | 1.21%
8 | O=C(O)COc1ccc(-n2cccc2)cc1 | -1.45%
9 | Cc1ccc(S(=O)(=O)Nc2ccc3c(c2)C(=O)N([C@H](C)CO)C[C@H](C)[C@@H](CN(C)C(=O)C2CCCCC2)OCCCC[C@H](C)O3)cc1 | 6.06%
10 | O=C(NCc1cccnc1)c1ccccc1-c1nc(-c2ccccc2)no1 | -1.01%
11 | Cc1cccc2nc(CSCc3ccco3)cn12 | -4.69%
12 | COc1ccc(Nc2nc(-c3nnc(-c4ccc(F)cc4)o3)nc3ccccc23)cc1Cl | -3.07%
13 | CCc1ccc(Nc2nc(C(=O)NCc3ccc(N(C)C)cc3)nc3ccccc23)cc1 | -21%
14 | NC(=O)C1(N2CCCCC2)CCN(c2ccc(NC(=O)c3cccc(Cl)c3)cc2C(=O)O)CC1 | -49% (active)
15 | NC(=O)C1(N2CCCCC2)CCN(c2ncc(NC(=O)c3ccc(F)cc3)cc2C(=O)O)CC1 | -19.3%
16 | CC(=O)Nc1ccc(Nc2nc(-c3nnc(-c4cccc(C)c4)o3)nc3ccccc23)cc1 | -1.95%
17 | Cc1ccc(N2C(=O)c3ccccc3C2C(=O)c2ccc(O)cc2O)cc1 (stereo unspecified) | 12.1%
18 | CN(Cc1ccco1)S(=O)(=O)c1nnc(NC(=O)c2ccccc2)s1 | 13.7%

Row | Structure (SMILES) | activity change, negative = inhibition
19 | O=C(Nc1nnc(-c2ccco2)s1)c1ccccc1 | 1.07%
20 | O=C(COC(=O)c1cc(-c2ccco2)nc2ccccc12)NCc1ccccc1 | -1.75%
21 | COc1ccc(S(=O)(=O)N2CCN(C(=O)c3cc4c(s3)CCC4)CC2)cc1 | 0.552%
22 | O=c1oc(-c2ccccc2)nc2sc3c(c12)CCC3 | 0.684%
23 | O=C(NCCc1ccco1)c1ccc(OCc2cn3ccccc3n2)cc1 | 0.111%
24 | COc1ccc(NC(=O)c2nc(Nc3ccccc3)c3ccccc3n2)cc1 | 4.26%
25 | CC(C)C(CC(=O)NCc1ccco1)c1ccco1 (stereo unspecified) | -8.54%
26 | O=c1oc(/C=C/c2ccc([N+](=O)[O-])s2)nc2ccccc12 | -7%
27 | O=C1CS/C(=N\N=C\c2ccco2)N1c1ccccc1 | -3.42%
28 | CCN1CCN(C(=O)c2cc(-c3ccco3)nc3ccccc23)CC1 | 4.84%
29 | O=C(Cc1cccs1)Nc1nnc(Cc2ccccc2)s1 | 10.6%
30 | O=S(=O)(c1ccccc1)N1CC2CN(Cc3ccc(O)cc3)C2C1 (stereo unspecified) | -21%
31 | COc1ccc(S(=O)(=O)Nc2ccc3c(c2)C(=O)N([C@H](C)CO)C[C@H](C)[C@@H](CN(C)CC2CCCCC2)OCCCC[C@H](C)O3)cc1 | 5.92%
32 | COc1ccc(N2Cc3cccc(C(=O)NC(C)CCc4ccco4)c3C2=O)cc1 (stereo unspecified) | 0.962%
33 | O=C(COC(=O)c1ccccc1Oc1ccccc1)NCc1ccco1 | 3.86%
34 | O=C(Cn1cncc1-c1ccc([N+](=O)[O-])cc1)Nc1ccccc1F | 4.4%
35 | Cc1ccc(Nc2nc(C(=O)Nc3ccc(Cl)cc3)nc3ccccc23)cc1 | -19.6%
36 | Cc1ccccc1C(=O)Nc1cnc(N2CCC(C(N)=O)(N3CCCCC3)CC2)c(C(=O)O)c1 | -48.4% (active)
